Data reported in PubChem BioAssay (NCI).
About 83,000 compounds went through this panel and 20% of them were active in at least one assay; those are over-represented in the sample as a whole.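 Single-concentration screen, 48 h exposure, 96-well plates. Endpoint: percent growth. Below 10 = active.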 Values without a mark were called inactive. The source made the active and inactive calls.

Tested on: MDA-MB-468 breast
Experiment: NCI-60 one-dose screen, 48 h (100 = growth as untreated, 0 = no growth, -100 = all killed)
Settings: 10 µM unless noted

Row | Structure (SMILES) | growth
1 | COc1cc(OC)cc(C(=O)Nc2cccc(C#Cc3cccc4[nH]nc(N)c34)c2)c1 | 31.8%
2 | O=[N+]([O-])c1cccc(N=Cc2ccc3c(c2)OCO3)c1 | 103%
3 | CCOc1ccccc1/C=N\N=C(\N)N/N=C/c1ccccc1OCC | -8.3% (active)
4 | CCOC(=O)c1c(-c2ccc(C)cc2)c(C#N)c(=O)n(-c2cccc(C(F)(F)F)c2)c1N | 99.9%
5 | c1ccc2c(-c3nc(-c4c[nH]c5ncccc45)cs3)c[nH]c2c1 | 108%
6 | O=C(Cc1ccccc1)NNc1nc(Cl)nc(N2CCN(C(c3ccccc3)c3ccccc3)CC2)n1 | 38.2%
7 | N#Cc1c(C(F)(F)F)cc(Nc2ccc3nc(NCCN4CCCC4)oc3c2)n2c1nc1ccccc12 | 34.1%
8 | CCOC(=O)Cc1cc(Br)c(OCc2ccccc2)c(Br)c1 | 110%
9 | O=C(Cc1ccc(/C=C/C(=O)c2ncc[nH]2)cc1)Nc1cc(F)c(F)c(F)c1 | 8.95% (active)
10 | O=C(NCc1ccccc1)Nc1ccccc1CNc1nc(Nc2ccc(OCCN3CCCC3)cc2)ncc1Cl | 74.5%
11 | CN(C)c1ccc(N=Nc2cccc3ccccc23)cc1 | -26.6% (active)
12 | CCSc1nc(NC)c2cc(-c3ccc(C(F)(F)F)cc3)ccc2n1 | 110%
13 | Cc1cc(NC(=O)c2cccc(C(F)(F)F)c2)ccc1-n1ccc2c(NC(=O)c3ccccc3)nccc21 | 111%
14 | CN(C)C(CNc1oc(-c2cccc3ccccc23)nc1C#N)c1ccco1 (stereo not given) | 97%
15 | O=C1OCC2=C1C(c1cccc(Cl)c1)c1cc3c(cc1N2CCO)OCO3 (stereo not given) | -10.2% (active)
16 | O=C(O)CCC(=O)OC(C1CO1)C(OC(=O)CCC(=O)O)C1CO1 (stereo not given) | 99%
17 | COc1cc2ncnc3c2cc1OCCCCCN(C)Cc1ccc(Br)cc1N3 | -26.6% (active)
18 | COc1cc2nc(SCc3cc(OC)c(OC)c(OC)c3)n(-c3ccccc3OC)c(=O)c2cc1OC | 97.9%
19 | O=C(CCCCCCN1CC(=O)N2[C@@H](C3CC3)c3[nH]c4ccccc4c3C[C@H]2C1=O)NO | 64.6%
20 | N#C/C(=C\c1c(-c2ccccc2)[nH]c2ccccc12)C(=O)c1ccccc1 | 86.9%
21 | CC(C)CSc1ncnc2nc[nH]c12 | 104%
22 | O=c1[nH]nc(-c2ccc(Br)cc2)c2sc(NC(=S)Nc3ccc(Cl)cc3)nc12 | 110%
23 | CCN1C(=O)N(CC)C2C1NC(=S)N2/N=C/C=C/c1ccccc1OC (stereo not given) | -0.348% (active)
24 | C=C(C)[C@@H]1CC[C@]2(C(=O)NS(=O)(=O)c3ccccc3)CC[C@]3(C)[C@H](CC[C@@H]4[C@@]5(C)CC[C@H](OC(=O)NS(=O)(=O)c6ccccc6)C(C)(C)[C@@H]5CC[C@]43C)[C@@H]12 | 25.8%
25 | N#CCCN1CCN(CCC#N)C1=S | 119%
